Screens as filed in PubChem.
A selection: hits, their analogues and other compounds. The true share with any hit is near 3.4%.
TEAD-YAP block = TEAD-YAP interaction inhibition, primary screen, TEAD-YAP interaction inhibitor project, luminescence, HEK-TIYL cells | TEAD-Gal4/YAP UAS-luciferase luminescence | inhibition, % at 9.12 µM | hit rate 1.4% among 640,000; in the data active = inhibition above about 32%
MITF primary = MITF inhibitors, primary screen, biochemical, AlphaScreen, human; Microphthalmia-associated transcription factor (Homo sapiens), O75030; AlphaScreen MITF homodimerization, bead proximity signal; inhibition, % at 2.6 µM; hit rate 0.91% among 650,000; in the data active = inhibition above about 50%
Target sequence (O75030 whole entry, looked up): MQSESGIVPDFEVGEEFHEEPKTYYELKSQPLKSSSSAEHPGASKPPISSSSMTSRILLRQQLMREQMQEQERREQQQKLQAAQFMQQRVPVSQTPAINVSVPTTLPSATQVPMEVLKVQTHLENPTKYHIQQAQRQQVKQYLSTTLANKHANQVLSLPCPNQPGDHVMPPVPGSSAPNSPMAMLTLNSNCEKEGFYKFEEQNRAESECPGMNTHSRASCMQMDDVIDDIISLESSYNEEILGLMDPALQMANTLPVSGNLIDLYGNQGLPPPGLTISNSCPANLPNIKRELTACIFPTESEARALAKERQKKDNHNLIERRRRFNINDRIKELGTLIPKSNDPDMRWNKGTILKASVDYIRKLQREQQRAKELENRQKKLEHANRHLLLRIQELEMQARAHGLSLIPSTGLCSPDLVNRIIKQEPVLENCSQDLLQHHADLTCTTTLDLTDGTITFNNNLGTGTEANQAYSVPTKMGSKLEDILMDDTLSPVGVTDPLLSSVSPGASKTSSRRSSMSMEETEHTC
FBW7 act = FBW7 E3 ligase activators, primary screen, biochemical, AlphaScreen, human. AlphaScreen FBW7–phospho-cyclin E peptide binding, activator screen. AID 1259310, 2017. normalized activity (activation), % at 26.1 µM. hit rate 0.13% among 650,000. F-box/WD repeat-containing protein 7 (Homo sapiens), Q969H0; in the data active = normalized activity above about 1.9%;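 note: purified mutant Fbw7 with reduced substrate affinity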
GPR151 activ = activators of human GPR151, primary screen, cell-based, PathHunter beta-arrestin, luminescence | G-protein coupled receptor 151 (Homo sapiens), Q8TDV0 | PathHunter beta-arrestin GPR151 cells | activation, % at 11.2 µM | hit rate 1% among 650,000; in the data active = activation above about 4.9%
MITF inh conf = MITF inhibitors, retest of hits, confirmation, biochemical, AlphaScreen, triplicate; shares compounds with MITF primary; AlphaScreen MITF homodimerization, biotin/His-MITF beads; inhibition, % at 2.6 µM; hit rate 16% among 4,700; AID 1259372, 2018;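 active = inhibition above a cutoff derived from the DMSO control wells, cut at about 28% in these data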;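 note: inhibitors lower the bead chemiluminescence by keeping MITF from dimerizing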
AlphaScreen DR = AlphaScreen optical interference compounds, dose response, counter-screen, biochemical, HTS; shares compounds with MITF primary; AlphaScreen optical interference counterscreen, cell-free; IC50, µM; hit rate 6% among 480; AID 1259373, 2018; call rule not given here
AS interf ctr = AlphaScreen optical interference compounds, counter-screen for MITF inhibitor project, biochemical, triplicate | shares compounds with MITF primary | LysRS AlphaScreen counterscreen, signal interference | inhibition, % at 2.6 µM | hit rate 7.6% among 4,700;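 active = inhibition above a cutoff derived from the DMSO control wells, cut at about 30% in these data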
Numbers stand for hits; . = inactive; / = not tested or not shown.

SMILES	TEAD-YAP block	MITF primary	FBW7 act	GPR151 activ	MITF inh conf	AS interf ctr	others
O=C(c1ccco1)N(Cc1ccco1)C1CCN(CCCc2ccccc2)CC1	.	.	.	.	/	/
O=[N+]([O-])c1ccccc1CN1CCN(Cc2ccccc2F)CC1	.	67	.	.	.	.
N/C(=N\N=C\c1ccc(O)cc1)N[N+](=O)[O-]	.	.	.	.	/	/
CCOc1ccc(CN2CCN(C(C)CC)CC2)cc1 (stereo not drawn)	.	66.2	.	.	.	.
O=[N+]([O-])c1ccc(N2CCN(Cc3c(F)cccc3F)CC2)cc1	.	63	.	.	.	.
CC(C)N1CCN(Cc2ccncc2)CC1	.	81.8	.	.	.	.
CCOc1ccc(CN2CCN(Cc3ccc(F)cc3)CC2)cc1	.	61.1	.	.	.	.
CN1CCN(Cc2coc3ccccc3c2=O)CC1	55.5	51.4	.	.	.	.
Fc1ccc(CNCCc2c[nH]c3ccccc23)cc1F	.	54	.	.	.	.
Cc1cccn2c(CNC(C)Cc3cccnc3)c(C(=O)N3CCCCC3)nc12 (stereo not drawn)	.	.	.	.	/	/
COc1ccccc1CN1CCN(Cc2cccc(Cl)c2)CC1	.	69.1	.	.	.	.
CC(NC(=O)CCl)c1cccs1 (stereo not drawn)	.	.	.	.	/	/
NC(=O)N/N=C1\C2CN3CCN(C2)CC1(c1ccccc1)C3	.	.	.	.	/	/
CN(C)C1C(=O)C(C(N)=O)=C(O)C2(O)C(=O)C3=C(O)c4c(O)cccc4C(C)(O)C3CC12 (stereo not drawn)	.	51.1	.	.	43.4	.	AlphaScreen DR=.
CCN(CC)C(=O)c1ccc(NC(=O)CN2CCCCC2)cc1	.	.	.	.	/	/
COc1cccc(-n2c(/C=C/c3cc(Br)ccc3O)nc3ccccc3c2=O)c1	.	.	.	.	/	/
COc1ccccc1CN1CCN(Cc2ccc(F)cc2)CC1	.	81.0	.	.	.	.
CCN1CCN(Cc2ccc(OC)cc2OC)CC1	.	.	.	.	/	/
COc1ccc(CN2CCN(Cc3ccccc3Cl)CC2)cc1	.	80.8	.	.	.	.
O=c1c(CN2CC=C(c3ccc(F)cc3)CC2)coc2ccccc12	.	.	.	.	/	/
CC(=O)c1ccc(N2CCN(Cc3ccc(F)cc3)CC2)cc1	.	.	.	.	/	/
O=[N+]([O-])c1ccc(Br)c2c1no[n+]2[O-]	.	73.5	.	.	73.3	.	AlphaScreen DR=.
CN(C)[C@@H]1C(=O)C(C(N)=O)=C(O)[C@@]2(O)C(=O)C3=C(O)c4c(O)ccc(Cl)c4[C@@](C)(O)[C@H]3C[C@@H]12	.	.	.	.	/	/
Cc1cccc(CN2CCN(Cc3ccccc3C)CC2)c1	.	64	.	.	.	.
COc1cccc(CN2CCN(Cc3ccccc3Br)CC2)c1	.	72.8	.	.	.	.
SMILES	TEAD-YAP block	MITF primary	FBW7 act	GPR151 activ	MITF inh conf	AS interf ctr	others
CCC(C)N1CCN(Cc2ccc(Cl)cc2)CC1 (stereo not drawn)	.	73.6	.	.	.	.
O=C1NC(=S)N(c2ccc(Cl)cc2)C(=O)/C1=C/c1ccco1	.	.	.	.	/	/
CCC(C)N1CCN(Cc2ccc(OC)c(OC)c2)CC1 (stereo not drawn)	.	64.0	.	.	.	.
OC1(c2ccc3c(c2)OCO3)CC2CCC(C1)N2 (stereo not drawn)	.	.	.	.	/	/
COc1ccc(CNCCc2ccccc2F)c(OC)c1	.	.	.	.	/	/
O=C1NC(=O)C(CC(=O)N2CCC3(CC2)OCc2cc(-c4ccccc4)ccc2O3)N1 (stereo not drawn)	.	.	.	.	/	/
COc1ccc(CN2CCN(Cc3ccccc3OC)CC2)cc1	.	76.9	.	.	30.9	.	AlphaScreen DR=.
COc1cccc(CN2CCN(Cc3ccccc3Cl)CC2)c1	.	85.7	.	.	.	.
Cc1ccc(C2=NS(=O)(=O)N(C)C(C(=O)N3CCC4(CC3)OCCO4)=C2)cc1	.	.	.	.	/	/
CCC(C)N1CCN(Cc2cc(OC)c(OC)cc2OC)CC1 (stereo not drawn)	.	64.2	.	.	.	.
COc1cc(OC)c(CN2CCN(C)CC2)cc1Br	.	62.4	.	.	.	.
O=[N+]([O-])c1ccc(N2CCCC2)c2ccccc12	.	.	.	.	/	/
COc1ccc(CN2CCN(Cc3ccccc3)CC2)c(O)c1	.	.	.	.	/	/
Cn1cc(C2N3CC4(C)CN2CC(C)(C3)C4)c2ccccc21 (stereo not drawn)	.	.	.	.	/	/
CC1(C)C(C(=O)NCC2CCC3(CCN(Cc4ccccn4)CC3)O2)C1(C)C (stereo not drawn)	.	.	.	.	/	/
Fc1cccc(F)c1CN1CCN(c2ccccc2)CC1	.	56.3	.	.	.	.
O=C1NC(=O)C(=Cc2cc(Cl)ccc2OCc2ccc(C(=O)O)cc2)C(=O)N1	.	.	.	.	/	/
CCOC(=O)C1=C(C)OC(N)=C(C#N)C12C(=O)Nc1ccc([N+](=O)[O-])cc12 (stereo not drawn)	.	.	.	.	/	/
CC(C)c1ccc(C2C(C#N)=C(N)Oc3c2c(=O)oc2ccccc32)cc1 (stereo not drawn)	.	.	.	.	/	/
COc1ccccc1CN1CCN(Cc2ccc(SC)cc2)CC1	.	81.2	.	.	.	.
Cc1cc(OCC(=O)c2ccc(Cl)cc2)c2c3c(c(=O)oc2c1)CCCC3	.	.	.	.	/	/
COc1cc(CN2CCN(CC(C)C)C(CCO)C2)cc(OC)c1 (stereo not drawn)	.	.	.	.	/	/
CC(C)N1CCN(Cc2ccc(F)cc2)CC1	.	55.4	.	.	.	.
COc1ccc(O)c(CN2CCN(Cc3ccccc3Br)CC2)c1	.	.	.	.	/	/
CCOc1ccc(C=C2C(=O)NC(=S)NC2=O)cc1OCC	.	.	.	.	/	/
SMILES	TEAD-YAP block	MITF primary	FBW7 act	GPR151 activ	MITF inh conf	AS interf ctr	others
COc1ccccc1CN1CCN(Cc2ccc(Cl)cc2)CC1	.	73.0	.	.	.	.
COCc1c(C(=O)NCc2cccnc2)c(=O)cc(C)n1CC1CCCCC1	.	.	.	.	/	/
Fc1ccc(CNCCc2c[nH]c3ccccc23)cc1	.	.	.	.	/	/
COc1ccccc1CC1/C(=N\O)C2CCN1CC2 (stereo not drawn)	.	.	.	.	/	/
Cc1ccc(CN2CCN(Cc3ccc4c(c3)OCO4)CC2)cc1	.	.	.	.	/	/
CC(C)N1CCN(Cc2ccccc2[N+](=O)[O-])CC1	.	63	.	.	.	.
CCC(C)N1CCN(Cc2ccc3c(c2)OCO3)CC1 (stereo not drawn)	.	71.3	.	.	.	.
CCC(C)N1CCN(Cc2ccc(F)cc2)CC1 (stereo not drawn)	.	58.8	.	.	.	.
